A selection: hits, their analogues and other compounds. The true share with any hit is near 11%.
HP1b chromo inh – HTS for Inhibitors of HP1-beta Chromodomain Interactions with Methylated Histone Tails; Chromobox protein homolog 1 (Homo sapiens), P83916; AlphaScreen HP1-beta / biotin-H3K9me3 peptide binding; Potency, µM (doses to about 114 µM), most hits filed as inhibitors; 390,000 compounds, 0.56% hits; note: nearly all actives have a fitted effect of over 70% in size
Target sequence (P83916 whole entry, looked up): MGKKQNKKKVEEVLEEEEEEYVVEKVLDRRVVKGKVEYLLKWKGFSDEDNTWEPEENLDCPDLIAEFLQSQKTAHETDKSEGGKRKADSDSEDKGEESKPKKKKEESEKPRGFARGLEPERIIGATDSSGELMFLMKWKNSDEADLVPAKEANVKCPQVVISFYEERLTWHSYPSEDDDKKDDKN
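Compound inhibition of the preformed complex between 50 nM HP1-beta and 50 nM biotinylated H3K9me3 peptide was read by AlphaScreen. Buffer was PBS pH 7.4 with 0.01% Tween-20. Incubations ran 30 min at room temperature, with 10 ug/mL donor/acceptor beads.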
JMJD2A Tudor – qHTS Assay for Inhibitors of JMJD2A-Tudor Domain | AlphaScreen JMJD2A-Tudor / H3K4me3 peptide binding | Potency, µM (series often up to 114 µM), actives largely listed as inhibitors | 390,000 compounds, 4.4% hits | AID 504339, 2011; note: nearly all actives have a fitted effect of over 50% in size
G9a block – qHTS Assay for Inhibitors of Histone Lysine Methyltransferase G9a. Potency, µM (doses to about 102 µM), actives largely listed as inhibitors. 350,000 compounds, 8.8% hits. G9a H3K9 monomethylation, AlphaScreen, 2 h. Histone-lysine N-methyltransferase EHMT2 (Homo sapiens), Q96KQ7; note: nearly all actives have a fitted effect of over 75% in size
Target sequence (Q96KQ7 913-1193 limits assumed): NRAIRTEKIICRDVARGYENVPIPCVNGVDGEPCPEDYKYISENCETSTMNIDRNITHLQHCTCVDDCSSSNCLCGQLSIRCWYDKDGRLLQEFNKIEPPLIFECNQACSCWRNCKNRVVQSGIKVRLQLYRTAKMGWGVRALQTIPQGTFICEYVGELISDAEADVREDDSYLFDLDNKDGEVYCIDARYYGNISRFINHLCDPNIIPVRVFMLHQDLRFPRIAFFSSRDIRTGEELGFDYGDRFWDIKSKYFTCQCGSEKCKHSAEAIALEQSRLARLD
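G9a (20 nM) was preincubated 15 min with compound, then reacted 2 h at room temperature with 500 nM biotin-H3K9 peptide and 20 µM SAM. Monomethyl-H3K9 detected by AlphaScreen using anti-H3K9me1 antibody.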
L3MBTL1 block – qHTS Assay for the Inhibitors of L3MBTL1. Lethal(3)malignant brain tumor-like protein 1 (Homo sapiens), Q9Y468. AlphaScreen L3MBTL1–H3K9me1 peptide binding. Potency, µM (titrated, usually from 57.1 µM), hits mostly inhibitors. 230,000 compounds, 0.66% hits. AID 485360, 2010; note: nearly all actives have a fitted effect of over 60% in size
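L3MBTL1 50 nM + b-AHA-H3(1-15)K9me1 75 nM, 30 min RT; compound added, 30 min RT; streptavidin donor/Ni-chelate acceptor beads 10 ug/mL each final, 30 min RT dark; AlphaScreen read.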
BAZ2B inh – qHTS Assay for Inhibitors of BAZ2B. AID 504333, 2011. Potency, µM (series often up to 114 µM), actives largely listed as inhibitors. AlphaScreen BAZ2B-H3K14Ac peptide displacement. 360,000 compounds, 4.4% hits. Bromodomain adjacent to zinc finger domain protein 2B (Homo sapiens), Q9UIF8; note: nearly all actives have a fitted effect of over 60% in size
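BAZ2B 50 nM plus b-H3(5-23)K14Ac 50 nM, PBS pH 7.4/0.01% Tween-20, 30 min RT; compound added (max 110 uM), 30 min RT; streptavidin donor/Ni-chelate acceptor beads 10 ug/mL final, 20 min dark; AlphaScreen read.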
Hits are given with their value; – = inactive; ? = inconclusive; · = no result shown; ! = not active in a repeat; [ ] = dose if it differs, or a comment. Calls come from the whole dose curve; as a rule, active = well fitted inhibition curve with a large enough effect; inconclusive = small, poorly fitted or top-dose-only effect; inactive = no such curve, though single readings can be large or run the other way.

SMILES | HP1b chromo inh | JMJD2A Tudor | G9a block | L3MBTL1 block | BAZ2B inh
COc1ccc(-c2nn(-c3ccccc3)cc2/C=N/Nc2ccc(Cl)c(C(=O)O)c2)cc1OC | – | – | 40µM | – | –
O=C(CNS(=O)(=O)c1c(Cl)cccc1Cl)OCC(=O)N1CCN(c2ccccc2)CC1 | – | – | 56µM | – | –
Oc1c(Br)cc(Br)cc1/C=N/c1nc2c(s1)CCCC2 | – | – | · | · | ·
Cc1ccc(C(=O)C[n+]2cc(Br)cc(Br)c2)cc1[N+](=O)[O-] | – | ? | 50µM | – | ?
CCOCCCNC(=O)c1cc(=O)[nH]c2ccc(S(=O)(=O)N3CCCC3)cc12 | – | – | – | · | –
COC(=O)c1c(NC(=O)c2ccco2)sc2c1CCN(C(C)C)C2 | – | – | 32µM | · | –
O=C(NC(=S)N1CCCCCC1)c1ccccc1 | – | – | · | · | ?
CCOc1cc(CNC(=O)Cn2ncn3c(cc4cc(F)ccc43)c2=O)cc(OCC)c1OCC | – | – | – | · | –
c1ccc(N2CCN(c3nc4cc5c(cc4s3)OCO5)CC2)cc1 | – | – | ? | – | –
Cc1ccccc1C(=O)NC(CC(C)C)C(=O)NN1C(=O)c2ccccc2C1=O (stereo not drawn) | – | – | – | –[11.4 µM] | –
COc1ccc(N2CCN(c3ccnc4cc(Cl)ccc34)CC2)cc1 | 39.8µM | 35.5µM | 31.6µM | · | 39.8µM
N#Cc1nc(-c2cccs2)oc1NCc1ccc2c(c1)OCO2 | ? | –[11.4 µM] | 44.7µM | – | ?
O=S(=O)(Nc1ccn(-c2ccccc2)n1)c1ccc(Br)cc1 | – | – | 14µM | –[11.4 µM] | –
CCOC(=O)/C(C#N)=C/c1ccc(OC)c(OC)c1 | – | – | – | · | –
CCc1cccc(NC(=O)CSc2ncc3c(n2)-c2cc(Cl)ccc2N(C)S3(=O)=O)c1 | – | – | – | · | –
COc1cccc(CC(=O)Nc2sc3c(c2C(N)=O)CCCC3)c1 | – | – | 40µM | · | –
COc1ccc(Cl)cc1Nc1ccc2cc(S(=O)(=O)N3CCCCC3)ccc2n1 | – | – | 5µM | · | –
CC(C)Oc1ccc(C(=O)N2CCN(c3nc4c(F)cc(F)cc4s3)CC2)cc1 | – | – | – | · | –
CCCN(CCC)CCNc1c(N2CCN(C(=O)OCC)CC2)c(=O)c1=O | – | – | 79.4µM | · | –
COc1ccc(CNCc2ccncc2)c(OC)c1 | – | – | · | – | –
Cc1ccc(CNS(=O)(=O)c2ccc3[nH]c4c(c3c2)CCCC4)cc1 | – | ? | ? | · | –
O=[N+]([O-])c1ccccc1Nc1cccc(F)c1 | ? | 45µM | · | · | ·
Cc1ccc(-n2ncc(C(=O)NCCc3c[nH]c4ccccc34)c2C2CCN(C(=O)OC(C)(C)C)CC2)cc1C | – | ? | – | · | –
COc1ccccc1-n1cnnc1SCc1csc(-c2ccccc2)n1 | – | – | – | · | –
N#C/C(=C\c1cccc(F)c1)c1nc(-c2cc3ccccc3oc2=O)cs1 | – | – | – | · | –
SMILES | HP1b chromo inh | JMJD2A Tudor | G9a block | L3MBTL1 block | BAZ2B inh
CCc1cccc2sc(N3CCN(C(=O)c4ccc([N+](=O)[O-])o4)CC3)nc12 | ? | 22µM | 32µM | – | ?
CCN1CCN(CCOc2cccc(Oc3ccccc3)c2)CC1 | ? | 4.5µM | 22µM | – | 20µM
O=C1C(=C(I)I)c2ccccc2-c2ccccc21 | 56µM | 25µM | · | · | ·
O=C(N/N=C/c1c(O)ccc2ccccc12)c1ccc(CO)nc1 | – | 56.2µM | 56.2µM | 3.55µM | 3.16µM
CCOC(=O)c1nc(C)[nH]c1C(=O)OCC | – | 18µM | ? | · | 79µM
COc1ccc(Nc2cc(C(=O)NCCCN3CCOCC3)c3ccccc3n2)c(OC)c1 | – | ? | –[12.7 µM] | · | –
COc1cc(Cl)c(C)cc1NC(=O)CC(c1ccc(F)cc1)N1Cc2ccccc2C1=O (stereo not drawn) | – | – | – | · | –
CCN(CC(=O)Nc1c(F)cccc1F)C(=O)CCc1nc2sc3c(c2c(=O)[nH]1)CCCC3 | – | ? | –[0.501 µM] | ? | 50µM
O=C(CSc1ccc(-c2ccccn2)nn1)NCc1ccc(Cl)cc1 | – | ? | – | · | 14µM
O=C(NCc1ccccc1Cl)C(=O)NCC(c1ccco1)S(=O)(=O)c1cccs1 (stereo not drawn) | – | – | – | · | –
CCN1CCc2c(C#N)c(NCc3ccccc3)nc(N(CC)CC)c2C1 | – | ? | 50.1µM | – | ?
C[C@]12CCC(=O)C=C1CC[C@@H]1C2[C@@H](O)C[C@@]2(C)[C@H]1CC[C@]2(O)C(=O)CO (stereo partly drawn) | · | · | –[12.7 µM] | · | ·
COc1ccc(CC(=O)N2CCN(c3ccccc3F)CC2)cc1OC | – | – | – | – | –
Cc1ccsc1/C=N/Nc1cccc(C(=O)O)c1 | – | – | 45µM | · | –
Cc1cc(/C=N/O)c(C)n1-c1cccc(Cl)c1 | ? | ? | 45µM | – | 50µM
CN1C(=O)c2ccc(NC(=S)NC(=O)C(C)(C)C)cc2C1=O | – | – | 44.7µM | – | –
COc1ccc(C(=O)CNc2cccc(F)c2)cc1 | – | – | –[2.33 µM] | · | –
C/C(=N/N=C/c1ccccc1O)c1ccccc1O | – | – | – | · | –
COc1ccc(N2CC(C(=O)Nc3cc(C(F)(F)F)ccc3N3CCCC3)CC2=O)c(OC)c1 (stereo not drawn) | – | – | ? | – | –
CC(O)CNC(=O)C(=O)Nc1c2c(nn1-c1ccc(Cl)cc1)CSC2 (stereo not drawn) | – | – | ? | · | –
CCc1ccccc1S(=O)(=O)Cc1ccc(C(=O)NCCc2ccc(C)cc2)o1 | – | 20µM | – | · | –
O=C(Nc1nc(-c2ccccn2)cs1)c1ccc(S(=O)(=O)N2CCCCC2)cc1 | · | · | – | · | ?
Cc1ccc(S(=O)(=O)Nc2cccc(S(=O)(=O)Nc3ccccc3C(=O)O)c2)c(C)c1 | – | – | · | – | ·
CCCOc1ccc2c(c1)C(=NN=C(N)N)c1cc(OCCC)ccc1-2 | ? | 28µM | ? | · | 40µM
COC(=O)C1=C(C)N(c2ccccc2)C(=S)NC1c1ccccc1C(F)(F)F (stereo not drawn) | – | ? | 50.1µM | ? | ?
COc1cccc(C(=O)Nc2cccc(-c3nc4ncccn4c3C)c2)c1 | – | – | – | · | –
Cc1ccc(S(=O)(=O)/N=C(/Sc2ccccc2C(=O)O)c2ccccc2)cc1 | 22.4µM! | – | · | · | –

Compound activity deposited in PubChem by National Center for Advancing Translational Sciences (NCATS).
